Results: the supplement of paper PMC6522484
± gives the standard deviation of the averaged measurements.

Experiments:
DLD1 [1] = assay: cell viability (CellTiter-Glo) relative to plate median (fraction of plate median); higher = more viable cells; conditions: 5 µM; treatment time 24 h; reporter: 7TFP
Outline: (§1)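 Per-well firefly luciferase or CellTiterGlo luminescence, normalised to the plate median, is what is reported. It was measured in colorectal cancer cells with stable lentiviral TCF/Wnt firefly luciferase reporters after a 24 h treatment with library compounds at a final 5 µM. The mean of two independent replicates is given.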

HCT116 = assay: as above; conditions: 5 µM; treatment time 24 h; reporter: TCF4/Wnt
Outline: as §1

SW480 [2] = assay: as above; conditions: 5 µM; treatment time 24 h; reporter: 7TFP
Outline: as §1

DLD1 [3] = assay: TCF/Wnt firefly luciferase reporter signal relative to plate median (fraction of plate median); higher = higher Wnt reporter signal; conditions: 5 µM; treatment time 24 h; reporter: 7TFP
Outline: as §1

SW480 [4] = assay: as above; conditions: 5 µM; treatment time 24 h; reporter: 7TFP
Outline: as §1

SMILES | cell viability (DLD1 [1]) | cell viability (HCT116) | cell viability (SW480 [2]) | TCF/Wnt firefly luciferase reporter signal (DLD1 [3]) | TCF/Wnt firefly luciferase reporter signal (SW480 [4])
COc1cc(O)c2c(c1)C(=O)c1cc3c(c(OC)c1C2=O)[C@@H]1CCO[C@@H]1O3 [Aversin] | 1.24 ± 0.17 | 1.18 ± 0.021 | 1.12 ± 0.021 | 0.95 ± 0.059 | 1.02 ± 0.16
CS(=O)(=O)OCCCCOS(C)(=O)=O | 1.12 ± 0.2 | 1.06 ± 0.028 | 1.06 ± 0.05 | 0.9365 ± 0.005 | 0.984 ± 0.037
NNc1nncc2ccccc12 | 1.055 ± 0.0071 | 1.06 ± 0.057 | 1.055 ± 0.0071 | 1.23 ± 0.25 | 1.28 ± 0.17
CC1(C)O[C@@H]2[C@@H](CO[C@@]3(COS(N)(=O)=O)OC(C)(C)O[C@@H]23)O1 | 0.925 ± 0.042 | 1.04 ± 0.014 | 1.03 ± 0.052 | 1.12 ± 0.11 | 0.845 ± 0.12
CC(=O)[C@@]1(O)CC[C@H]2[C@@H]3CCC4=CC(=O)CC[C@]4(C)[C@H]3CC[C@@]21C | 0.947 ± 0.12 | 0.926 ± 0.063 | 0.922 ± 0.12 | 1.035 ± 0.0071 | 1.02
CC[C@H](C)[C@@H]1NC(=O)[C@H](C)NC1=O [Cyclo(alanylisoleucyl)] | 1.05 ± 0.12 | 1.165 ± 0.0071 | 1.07 ± 0.014 | 1.05 ± 0.028 | 0.992 ± 0.15
CN1CC(=O)N2[C@H](c3ccc4c(c3)OCO4)c3[nH]c4ccccc4c3C[C@@H]2C1=O | 0.995 ± 0.079 | 1.08 ± 0.028 | 0.995 ± 0.021 | 0.973 ± 0.081 | 0.941 ± 0.098
O=c1c2ccccc2oc2ccccc12 | 0.986 ± 0.016 | 0.98 ± 0.043 | 0.98 ± 0.029 | 0.985 ± 0.036 | 0.916 ± 0.03
COc1ccc(-c2oc3cc(OC)c(OC)c(OC)c3c(=O)c2OC)cc1 | 0.978 ± 0.06 | 0.918 ± 0.06 | 1.02 ± 0.021 | 1.055 ± 0.0071 | 0.917 ± 0.087
COc1ccc(C(=O)O)c(O)c1OC | 0.991 ± 0.055 | 0.977 ± 0.12 | 0.9195 ± 0.00071 | 0.803 ± 0.069 | 0.905 ± 0.19
CCCCC(CC)CN1CN(CC(CC)CCCC)CC(C)(N)C1 (stereo not given) | 0.96 ± 0.071 | 0.988 ± 0.032 | 0.985 ± 0.0028 | 1.01 ± 0.048 | 0.997 ± 0.018
COC(=O)Nc1nc2cc(C(=O)c3ccccc3)ccc2[nH]1 | 0.884 ± 0.069 | 0.801 ± 0.1 | 1 ± 0.028 | 0.896 ± 0.027 | 0.94 ± 0.023
C=CCSCC(N)C(=O)O (stereo not given) | 1.015 ± 0.0071 | 0.976 ± 0.15 | 1.01 ± 0.05 | 0.923 ± 0.027 | 0.923 ± 0.02
CCCCCCCCCCCC[C@@H](C(=O)O)[C@H](C)C(=O)O | 1.005 ± 0.0071 | 1.08 ± 0.25 | 1 ± 0.028 | 0.944 ± 0.11 | 1.03
O=C(O)c1ccccc1Nc1cccc(C(F)(F)F)c1 | 0.967 ± 0.0099 | 0.934 ± 0.042 | 0.95 ± 0.011 | 0.96 ± 0.057 | 1.07 ± 0.064
COC(=O)/C=C/c1ccc(O)c(O)c1 [Caffeic acid methylester] | 0.918 ± 0.079 | 0.987 ± 0.12 | 0.979 ± 0.072 | 1.02 ± 0.098 | 1.04 ± 0.087
C[C@]12C=CC(=O)C=C1CC[C@@H]1[C@@H]2C(=O)C[C@@]2(C)[C@H]1CC[C@]2(O)C(=O)CO | 1 ± 0.085 | 1.125 ± 0.0071 | 1.07 ± 0.057 | 1.035 ± 0.0071 | 0.91 ± 0.17
C=C[C@H]1CN2CC[C@H]1C[C@H]2[C@H](O)c1ccnc2ccc(OC)cc12 | 1.11 ± 0.035 | 1.06 ± 0.021 | 1.07 ± 0.092 | 1.205 ± 0.0071 | 0.983 ± 0.11
C[C@H]1[C@H]2CC[C@H]3[C@@H]4CC=C5C[C@@H](N(C)C)CC[C@]5(C)[C@H]4CC[C@]23CN1C | 0.896 ± 0.0042 | 0.783 ± 0.14 | 0.984 ± 0.021 | 0.9855 ± 0.00071 | 1.05
CN(C)CCCC1(c2ccc(F)cc2)OCc2cc(C#N)ccc21 (stereo not given) | 1.02 ± 0.044 | 1.01 ± 0.061 | 0.996 ± 0.048 | 0.964 ± 0.0014 | 1.01 ± 0.1
CC[C@H]1OC(=O)[C@H](C)[C@@H](O[C@H]2C[C@@](C)(OC)[C@@H](O)[C@H](C)O2)[C@H](C)[C@@H](O[C@@H]2O[C@H](C)C[C@H](N(C)C)[C@H]2O)[C@](C)(O)C[C@@H](C)C(=O)[C@H](C)[C@@H](O)[C@]1(C)O | 1.01 ± 0.05 | 0.986 ± 0.034 | 1 ± 0.028 | 0.924 ± 0.09 | 0.874 ± 0.051
CCC(=O)OCC(=O)[C@@]1(OC(=O)CC)[C@@H](C)C[C@H]2[C@@H]3CCC4=CC(=O)C=C[C@]4(C)[C@@]3(Cl)[C@@H](O)C[C@@]21C | 0.958 ± 0.0057 | 0.982 ± 0.11 | 1.01 | 0.94 ± 0.044 | 0.941 ± 0.018
C/C=C/C1=CC(=O)[C@@H](O)[C@@H]1O [Terrein] | 0.964 ± 0.066 | 1.03 ± 0.014 | 0.986 ± 0.011 | 1.25 ± 0.085 | 1.1 ± 0.11
Cc1nc2ccccn2c(=O)c1CCN1CCC(C(=O)c2ccc(F)cc2)CC1 | 0.911 ± 0.15 | 1.03 ± 0.099 | 1.04 ± 0.057 | 1.01 ± 0.037 | 0.947 ± 0.017
C[C@@H]1Cc2cc(O)cc(O)c2C(=O)O1 [6-Hydroxymellein] | 0.98 ± 0.0071 | 0.987 ± 0.018 | 1.015 ± 0.0071 | 0.927 ± 0.1 | 0.974 ± 0.037
CCOC(=O)c1c(C)c(Cl)c(O)c(Cl)c1O | 0.991 ± 0.042 | 0.987 ± 0.013 | 0.9025 ± 0.0078 | 0.966 ± 0.013 | 0.994 ± 0.052
O=C(Oc1ccccc1C(=O)O)c1ccccc1O | 1.02 ± 0.014 | 0.961 ± 0.054 | 1.03 ± 0.014 | 1.06 ± 0.14 | 1.02 ± 0.18
CC(=O)Oc1ccc(O)cc1 | 1.03 ± 0.021 | 1.08 ± 0.035 | 1.04 ± 0.014 | 1.07 ± 0.042 | 1.035 ± 0.0071
COc1ccc2c(c1)OC/C(=C/c1ccc(OC)c(OC)c1)C2=O | 0.936 ± 0.028 | 0.989 ± 0.086 | 0.966 ± 0.028 | 0.92 ± 0.021 | 0.972 ± 0.083
